From PubChem BioAssay
Activity calls are given as the source filed them. Unless noted, the rule behind the calls is not given here.

Legend:
[1] = A549 cell viability effects, profiling panel, calcein-AM fluorescence, 48 h, basal (AID 1162); conditions: higher = more signal; note: test concentration not given here
[2] = adipocyte viability effects, profiling panel, cell-based, 3T3-L1 adipocytes, calcein-AM fluorescence, 48 h, basal (AID 1163); conditions: 3T3-L1 adipocytes viability, higher = more signal; note: test concentration not given here
[3] = HepG2 cell viability effects, profiling panel, calcein-AM fluorescence, 48 h, basal (AID 1164); conditions: higher = more signal; note: test concentration not given here
[4] = MM1S cell viability effects, profiling panel, calcein-AM fluorescence, 48 h, basal (AID 1165); conditions: higher = more signal;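 note: viability of MM1S multiple myeloma cells under basal unstimulated conditions; test concentration not given here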
[5] = basal RPMI8226 viability, no added stimulus, profiling panel, cell-based, calcein-AM fluorescence, 48 h, PK04 Diversity Set (AID 1166); conditions: RPMI8226 myeloma viability, higher = more signal;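 note: cells grown under basal conditions without added stimulus; test concentration not given here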
[6] = basal HepG2 mitochondrial membrane potential changes, profiling panel, cell-based, JC-1 fluorescence, 24 h, 100 nL compound (AID 1167); conditions: higher = more signal; note: test concentration not given here
[7] = basal 3T3-L1 adipocyte mitochondrial potential changes, profiling panel, cell-based, JC-1 fluorescence, 3T3-L1 adipocytes, 24 h, 100 nL compound (AID 1168); conditions: JC-1 mitochondrial fluorescence, higher = more signal, called active from +8 up or from −8 down; note: test concentration not given here
[8] = basal RPMI8226 mitochondrial membrane potential changes, profiling panel, cell-based, JC-1 fluorescence, 24 h, 100 nL compound (AID 1169); conditions: RPMI8226 myeloma, JC-1 mitochondrial potential fluorescence, higher = more signal; note: test concentration not given here
[9] = basal MM1S mitochondrial membrane potential changes, profiling panel, cell-based, JC-1 fluorescence, 24 h, 100 nL compound (AID 1170); conditions: higher = more signal; note: test concentration not given here
[10] = A549 lung cancer cell viability effects, profiling panel, resazurin fluorescence, 24 h, PK04 Diversity Set (AID 1171); conditions: higher = more signal, called active from +8 up or from −8 down; note: test concentration not given here
[11] = HepG2 liver cancer cell viability effects, profiling panel, resazurin fluorescence, 24 h, PK04 Diversity Set (AID 1172); conditions: higher = more signal; note: test concentration not given here
[12] = basal S. cerevisiae growth modulation, no modifier, primary screen, OD600, strain BY4716, 24 h, basal condition (AID 1173); conditions: OD600, 24 h, higher = more signal, called active from +8 up or from −8 down
[13] = MM1S myeloma cell viability, profiling panel, resazurin fluorescence, basal, 24 h, PK04 Diversity Set (AID 1174); conditions: higher = more signal, called active from +8 up or from −8 down;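 note: MM1S multiple myeloma cell line; test concentration not given here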
[14] = molecular target: Dihydroorotate dehydrogenase (quinone), mitochondrial (Plasmodium falciparum (isolate 3D7)) (UniProt Q08210); test: PfDHODH enzyme inhibitors, primary screen, biochemical, C-terminal His tag, absorbance 600 nm (AID 1175); conditions: DCIP absorbance 600 nm, higher = more signal, called active from +8 up or from −8 down;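 note: recombinant parasite enzyme with a five histidine tag at its C terminus; test concentration not given here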
Sequence of Dihydroorotate dehydrogenase (quinone), mitochondrial (Plasmodium falciparum (isolate 3D7)) (Q08210 whole entry, looked up): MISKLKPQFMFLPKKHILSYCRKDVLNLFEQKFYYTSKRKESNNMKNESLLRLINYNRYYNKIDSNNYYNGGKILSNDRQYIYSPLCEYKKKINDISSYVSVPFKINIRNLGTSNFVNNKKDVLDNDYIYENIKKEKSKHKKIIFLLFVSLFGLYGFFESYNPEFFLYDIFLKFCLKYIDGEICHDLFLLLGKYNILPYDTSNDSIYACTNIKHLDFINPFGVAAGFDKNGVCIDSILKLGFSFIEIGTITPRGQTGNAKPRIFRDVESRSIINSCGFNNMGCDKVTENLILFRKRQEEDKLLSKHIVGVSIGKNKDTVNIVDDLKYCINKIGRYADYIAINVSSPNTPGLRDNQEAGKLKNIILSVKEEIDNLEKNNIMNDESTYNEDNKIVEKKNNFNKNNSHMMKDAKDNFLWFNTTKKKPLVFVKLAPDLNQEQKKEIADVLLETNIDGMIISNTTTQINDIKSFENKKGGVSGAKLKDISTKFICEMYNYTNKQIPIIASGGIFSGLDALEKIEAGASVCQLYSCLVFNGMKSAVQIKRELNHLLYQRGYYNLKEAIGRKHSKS

[15] = P. aeruginosa biofilm formation inhibitors, primary screen, strain PAO1, LB-PBS medium, absorbance 600 nm (AID 1176); note: test concentration not given here; conditions: P. aeruginosa PAO1 growth/biofilm, A600, 12 h; higher = more signal
[16] = S. cerevisiae RM11-1a growth modifiers, primary screen, strain RM11-1a, OD600, basal, 24 h (AID 1177); conditions: OD600, 24 h, higher = more signal, called active from +8 up or from −8 down;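 note: cultures grown under basal conditions with no added stressor; test concentration not given here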
[17] = E. coli acrAB mutant growth effects, primary screen, E. coli filamentation inducers, strain DRC39, OD650, 24 h (AID 1178); conditions: higher = more signal, called active from +8 up or from −8 down;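 note: growth measured as culture turbidity by optical density at 650 nm; test concentration not given here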
[18] = E. coli acrAB mutant growth effects, primary screen, E. coli filamentation inducers, strain DRC39, OD650, 48 h (AID 1179);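 note: screen aims at cell division blockers that make cells filament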; conditions: E. coli DRC39 delta-acrAB growth, higher = more signal, called active from +8 up or from −8 down
[19] = RPMI8226 myeloma cell viability, profiling panel, resazurin fluorescence, basal, 24 h, PK04 Diversity Set (AID 1180); conditions: higher = more signal;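 note: RPMI8826 multiple myeloma cell line at 5000 cells per well; test concentration not given here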
[20] = molecular target: E3 ubiquitin-protein ligase XIAP (Homo sapiens) (UniProt P98170); test: XIAP binders, primary screen, biophysical, small-molecule microarray, fluorescence 635 nm (AID 1181); conditions: small-molecule microarray binding, higher = more signal;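 note: score merges 667 nm emission and signal to noise over triplicate slides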
Sequence of E3 ubiquitin-protein ligase XIAP (Homo sapiens) (P98170 whole entry, looked up): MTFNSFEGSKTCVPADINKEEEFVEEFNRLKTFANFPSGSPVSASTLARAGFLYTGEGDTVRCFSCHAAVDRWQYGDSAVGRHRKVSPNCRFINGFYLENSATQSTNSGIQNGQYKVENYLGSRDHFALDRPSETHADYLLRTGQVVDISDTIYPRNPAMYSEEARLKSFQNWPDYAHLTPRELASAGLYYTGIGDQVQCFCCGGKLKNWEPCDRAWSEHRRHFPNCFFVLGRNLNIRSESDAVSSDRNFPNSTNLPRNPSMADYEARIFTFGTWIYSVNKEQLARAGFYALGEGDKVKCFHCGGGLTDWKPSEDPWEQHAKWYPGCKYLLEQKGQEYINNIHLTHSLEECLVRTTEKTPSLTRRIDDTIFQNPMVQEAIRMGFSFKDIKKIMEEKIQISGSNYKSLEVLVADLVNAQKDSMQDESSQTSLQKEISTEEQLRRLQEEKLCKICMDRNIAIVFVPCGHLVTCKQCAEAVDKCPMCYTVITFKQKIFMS

Structure (SMILES)	z-score [1]	z-score [2]	z-score [3]	z-score [4]	z-score [5]	z-score [6]	z-score [7]	z-score [8]	z-score [9]	z-score [10]	z-score [11]	z-score [12]	z-score [13]	composite z-score [14]	z-score [15]	z-score [16]	z-score [17]	z-score [18]	z-score [19]	composite z-score [20]
CN1C(=O)C2C=CC(C(O)c3ccc(F)cc3)N(N(c3ccccc3)c3ccccc3)C2C1=O (stereo not given)	-0.631	-2.01	0.153	0.0431	-0.462	-1.03	-0.802 (inactive)	0.399	-1.03	-0.867 (inactive)	-0.898	0.41 (inactive)	-0.957 (inactive)	-0.0882 (inactive)	1.14 (inactive)	0.242 (inactive)	-0.513 (inactive)	-0.26 (inactive)	-1.36	0.499
O=C1OCCC=C[C@H]2OC34C=CCN(c5ccc(Cl)cc5)C(=O)[C@H]3N(CCCO)C(=O)[C@@H]4C12 (stereo not given in full)	0.0676	1.95	-0.517	0.435	-1.16	-0.00501	0.272 (inactive)	-0.21	0.162	-0.797 (inactive)	-0.281	-0.757 (inactive)	0.357 (inactive)	-0.792 (inactive)	0.248 (inactive)	-0.163 (inactive)	0.881 (inactive)	0.415 (inactive)	-0.658	-0.0826
COC(=O)C[C@H]1O[C@@H](CCc2ccccc2)[C@@H](C)[C@@H]1[Si](C)(C)c1ccc(OC)cc1	1.47	1.27	-0.755	-0.843	-3.97	0.453	-0.0941 (inactive)	-1.12	-0.0681	0.989 (inactive)	0.294	-0.938 (inactive)	-0.229 (inactive)	0.656 (inactive)	-0.529 (inactive)	0.725 (inactive)	-0.0089 (inactive)	-1.12 (inactive)	-0.206	0.152
COCCOC(=O)N1C(=O)[C@@]2(c3cc(C#CC4(O)CCCCCC4)ccc31)[C@H](C(=O)Nc1nc3ccccc3s1)[C@H]1C(=O)O[C@H](c3ccccc3)[C@H](c3ccccc3)N1[C@@H]2c1ccccc1OCCO	1.29	1.14	-0.333	-2.18	-3.42	-3.05	1.47 (inactive)	-0.866	-0.876	-0.511 (inactive)	0.709	0.504 (inactive)	-1.15 (inactive)	-0.747 (inactive)	0.249 (inactive)	1.78 (inactive)	-0.632 (inactive)	0.635 (inactive)	-0.435	-0.0118
COc1ccc(C(O)C2C=CC3C(=O)N(C)C(=O)C3N2NC(=O)OC(C)(C)C)c2ccccc12 (stereo not given)	-0.844	-0.769	-1.99	0.18	-0.463	-2.62	0.549 (inactive)	0.674	0.932	1.94 (inactive)	-1.78	-1.15 (inactive)	-0.0317 (inactive)	0.799 (inactive)	0.503 (inactive)	1.06 (inactive)	-0.45 (inactive)	-0.765 (inactive)	-0.993	-0.193
CC(C)(C)OC(=O)CC[C@@]1(C(=O)N2CCCCC2)N=C(c2ccc(OCCCO)cc2)O[C@@H]1c1ccccc1	-0.637	0.452	0.644	-1.99	-2.22	1.59	0.0803 (inactive)	-0.636	0.0287	0.894 (inactive)	0.426	-0.563 (inactive)	-0.76 (inactive)	-0.159 (inactive)	0.935 (inactive)	0.262 (inactive)	-0.174 (inactive)	-1.53 (inactive)	0.0487	0.138
